Data published in PubChem BioAssay (Tox21).
Inconclusive results are not listed. Activity calls are given as the source filed them. Unless noted, calls follow the shape of the full dose curve.

What was measured:
[1] = Nuclear factor erythroid 2-related factor 2/antioxidant responsive element (Nrf2/ARE) small molecule agonists: qHTS cell viability counter screen in human keratinocytes (AID 1919968; active = well fitted curve in the direction sought with a large enough effect in the repeat runs; an effect the other way counts as inactive or inconclusive; also: nearly all actives have a fitted effect of over 55% in size; also: potency is read from the fitted curve at half-maximal effect)
Method in brief: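 Stably transfected HaCaT (KeratinoSens), 1,500/well. Test agents in DMSO were applied for 23 h, 37 C/5% CO2. CellTiter-Fluor was incubated 1 h before the fluorescence read.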

[2] = Nuclear factor erythroid 2-related factor 2/antioxidant responsive element (Nrf2/ARE) small molecule agonists: luciferase reporter gene qHTS assay in human keratinocytes (AID 1919969); also: nearly all actives have a fitted effect of over 35% in size; also: potency is read from the fitted curve at half-maximal effect
[3] = target: Gonadotropin-releasing hormone receptor (Homo sapiens) (UniProt P30968); assay: Human gonadotropin-releasing hormone receptor (GnRHR) small molecule agonists, calcium flux assay in GnRHR-HEK293 cells (AID 1920063); also: nearly all actives have a fitted effect of over 35% in size; also: potency is read from the fitted curve at half-maximal effect
Sequence of Gonadotropin-releasing hormone receptor (Homo sapiens) (P30968 whole entry, looked up): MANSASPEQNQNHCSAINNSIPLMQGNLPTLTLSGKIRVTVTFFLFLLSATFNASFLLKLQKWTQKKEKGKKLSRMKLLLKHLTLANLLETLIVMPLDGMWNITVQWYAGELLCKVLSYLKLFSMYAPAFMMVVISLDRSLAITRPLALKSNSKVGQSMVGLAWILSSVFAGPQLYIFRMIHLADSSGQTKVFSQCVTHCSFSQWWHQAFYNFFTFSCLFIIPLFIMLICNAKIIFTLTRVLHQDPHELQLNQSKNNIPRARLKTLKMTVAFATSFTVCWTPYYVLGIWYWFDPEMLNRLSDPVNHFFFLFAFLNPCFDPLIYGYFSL
Method in brief: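 Stable human GnRHR HEK293 line. 18 h plating, then calcium dye for 1 h at 37 C. Agonist-mode compound addition from DMSO stocks; fluorescence monitored 3 min.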

[4] = target: KiSS-1 receptor (Homo sapiens) (UniProt Q969F8); assay: Human kisspeptin (KISS1R) small molecule agonists, calcium flux assay in KISS1R-HEK293 cells (AID 1920064; active = well fitted curve in the direction sought with a large enough effect in the repeat runs; an effect the other way counts as inactive or inconclusive)
Sequence of KiSS-1 receptor (Homo sapiens) (Q969F8 whole entry, looked up): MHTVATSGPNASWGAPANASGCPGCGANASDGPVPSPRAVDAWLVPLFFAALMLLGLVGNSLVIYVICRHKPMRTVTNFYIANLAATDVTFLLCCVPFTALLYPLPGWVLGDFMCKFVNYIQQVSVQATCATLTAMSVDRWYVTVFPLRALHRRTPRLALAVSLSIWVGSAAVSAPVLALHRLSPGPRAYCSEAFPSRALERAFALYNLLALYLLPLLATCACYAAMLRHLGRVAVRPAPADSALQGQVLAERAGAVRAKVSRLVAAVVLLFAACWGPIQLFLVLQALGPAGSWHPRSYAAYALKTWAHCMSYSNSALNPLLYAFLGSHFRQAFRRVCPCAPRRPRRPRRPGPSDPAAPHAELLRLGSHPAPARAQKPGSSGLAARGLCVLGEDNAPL
Method in brief: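 After overnight (18 h) culture at 37 C/5% CO2, human KISS1R-HEK293 cells received calcium dye for 1 h, then test compound; emission at 540 nm (excitation 480 nm) was tracked for 3 min.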

[5] = p53 small molecule agonists, cell-based qHTS assay with human liver microsomes (AID 1963577)
Method in brief: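 p53RE-bla cells, 4,000/well, compound added after 5 h, with human liver microsomes 0.5 mg/mL and NADPH 0.5 mg/mL final; 16 h at 37 C, then LiveBLAzer 2 h RT, fluorescence.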

[6] = p53 small molecule agonists, cell-based qHTS assay with rat liver microsomes (AID 1963578)
Method in brief: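 p53RE-bla cells, 4,000/well, pre-incubated 5 h, then given compounds plus rat liver microsomes (0.5 mg/mL final) and NADPH (0.5 mg/mL final). Incubation 16 h at 37 C; beta-lactamase reporter read by LiveBLAzer fluorescence after 2 h at room temperature.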

[7] = p53 small molecule agonists, cell-based qHTS assay with rat liver microsomes: qHTS cell viability counter screen (AID 1963580); also: nearly all actives have a fitted effect of over 45% in size; also: potency is read from the fitted curve at half-maximal effect
Method in brief: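 Cytotoxicity counter screen: intracellular ATP measured by CellTiter-Glo luminescence in the same wells as the beta-lactamase reporter read, on HCT-116 p53RE-bla cells exposed 16 h at 37 C to compounds with rat liver microsomes and NADPH, each 0.5 mg/mL final.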

[8] = target: 5-hydroxytryptamine receptor 2A (Homo sapiens) (UniProt P28223); assay: 5-hydroxytryptamine receptor 2A (HTR2A) small molecule agonists, cell-based qHTS assay (AID 1963587); also: nearly all actives have a fitted effect of over 30% in size; also: potency is read from the fitted curve at half-maximal effect
Sequence of 5-hydroxytryptamine receptor 2A (Homo sapiens) (P28223 whole entry, looked up): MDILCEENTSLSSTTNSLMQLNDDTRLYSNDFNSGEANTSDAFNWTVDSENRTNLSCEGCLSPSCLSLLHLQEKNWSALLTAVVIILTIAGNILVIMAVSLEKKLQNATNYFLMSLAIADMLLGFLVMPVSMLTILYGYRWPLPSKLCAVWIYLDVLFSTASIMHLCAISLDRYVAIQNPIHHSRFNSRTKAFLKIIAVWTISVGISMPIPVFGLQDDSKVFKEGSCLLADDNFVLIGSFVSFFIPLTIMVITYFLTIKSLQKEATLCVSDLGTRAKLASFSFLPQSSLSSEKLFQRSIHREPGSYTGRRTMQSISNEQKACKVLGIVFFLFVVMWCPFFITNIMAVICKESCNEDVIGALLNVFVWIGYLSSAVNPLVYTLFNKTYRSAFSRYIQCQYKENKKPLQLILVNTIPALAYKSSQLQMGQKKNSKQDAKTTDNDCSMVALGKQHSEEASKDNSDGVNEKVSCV
Method in brief: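 CHO cells stably expressing human HTR2A, plated 18 h, loaded with calcium dye 1 h at 37 C. Agonist mode: compounds added and intracellular calcium fluorescence recorded kinetically for 2 min at 1 sec intervals.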

[9] = target: Muscarinic acetylcholine receptor M1 (Homo sapiens) (UniProt P11229); assay: Cholinergic receptor muscarinic 1 (CHRM1) small molecule antagonists, cell-based qHTS assay (AID 1963588); also: nearly all actives have a fitted effect of over 40% in size; also: potency is read from the fitted curve at half-maximal effect
Sequence of Muscarinic acetylcholine receptor M1 (Homo sapiens) (P11229 whole entry, looked up): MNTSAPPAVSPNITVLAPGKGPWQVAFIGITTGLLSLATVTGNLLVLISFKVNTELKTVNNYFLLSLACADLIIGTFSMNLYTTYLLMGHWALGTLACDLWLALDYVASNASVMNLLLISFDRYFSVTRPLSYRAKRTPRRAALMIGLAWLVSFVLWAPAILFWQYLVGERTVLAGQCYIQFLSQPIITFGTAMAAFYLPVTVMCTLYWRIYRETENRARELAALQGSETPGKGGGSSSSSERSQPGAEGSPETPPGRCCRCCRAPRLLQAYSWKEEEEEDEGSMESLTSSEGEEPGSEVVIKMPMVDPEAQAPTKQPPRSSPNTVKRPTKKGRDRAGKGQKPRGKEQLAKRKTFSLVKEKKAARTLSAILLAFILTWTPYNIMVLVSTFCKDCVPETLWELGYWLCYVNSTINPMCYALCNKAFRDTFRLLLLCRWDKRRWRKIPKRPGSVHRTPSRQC
Method in brief: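 Compounds were tested at 15 concentrations in three independent runs. Dye-loaded CHRM1-CHO cells were exposed 5 min at room temperature before stimulation by acetylcholine added at 50nM. Intracellular calcium was read kinetically on FDSS for 3 min.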

[10] = target: Muscarinic acetylcholine receptor M1 (Homo sapiens) (UniProt P11229); assay: Cholinergic receptor muscarinic 1 (CHRM1) small molecule agonists, cell-based qHTS assay (AID 1963589); also: nearly all actives have a fitted effect of over 35% in size; also: potency is read from the fitted curve at half-maximal effect
Method in brief: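 Kinetic fluorescence (1 s intervals) of calcium-sensitive dye in human M1 CHO cells after compound addition; cells pre-incubated 18 h at 37 C/5% CO2 and dye-loaded 1 h.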

[11] = cAMP Responsive Elements (CRE) small molecule agonists, cell-based qHTS assay (AID 1963590)
Method in brief: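 Test agents in DMSO were incubated 3 h at 37 C/5% CO2 with CRE-bla HEK 293T cells seeded 18 h earlier; LiveBLAzer B/G FRET substrate was added and read after 2 h at room temperature.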

[12] = cAMP Responsive Elements (CRE) small molecule antagonists, cell-based qHTS assay (AID 1963591; active = well fitted inhibition curve with a large enough effect in the signal ratio in the repeat runs, not every such curve was filed as active; the % refers to the signal ratio)
Method in brief: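 Reporter line CRE-bla HEK 293T in dialyzed-FBS DMEM; cells preincubated 18 h, treated 3 h with compound plus NKH477 (0.25 uM final); LiveBLAzer FRET, 2 h RT.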

[13] = target: Beta-2 adrenergic receptor (Homo sapiens) (UniProt P07550); assay: Adrenergic beta2 receptor (ADRB2) small molecule antagonists, cell-based qHTS assay (AID 1963592); also: series mostly up to about 92 µM; nearly all actives have a fitted effect of over 50% in size
Sequence of Beta-2 adrenergic receptor (Homo sapiens) (P07550 whole entry, looked up): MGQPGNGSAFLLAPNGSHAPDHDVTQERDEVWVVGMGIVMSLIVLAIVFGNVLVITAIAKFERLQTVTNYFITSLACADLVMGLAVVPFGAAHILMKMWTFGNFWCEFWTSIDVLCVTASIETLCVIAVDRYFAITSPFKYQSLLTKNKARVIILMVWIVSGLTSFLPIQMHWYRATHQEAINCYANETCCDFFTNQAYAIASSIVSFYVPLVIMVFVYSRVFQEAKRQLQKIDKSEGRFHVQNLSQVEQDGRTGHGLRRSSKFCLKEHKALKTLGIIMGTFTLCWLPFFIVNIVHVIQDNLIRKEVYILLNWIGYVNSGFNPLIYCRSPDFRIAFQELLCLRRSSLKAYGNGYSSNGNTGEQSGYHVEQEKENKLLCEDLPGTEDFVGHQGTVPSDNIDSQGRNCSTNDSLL
Method in brief: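 Assay format: CHO-ADRB2 cells, 18-20hr seeding at 37C/5% CO2, then compound plus 1nM isoproterenol agonist mix for 0.5hr RT. Homogeneous time-resolved fluorescence cAMP detection after 1hr, expressed as 665/615 nm ratio.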

[14] = target: D(2) dopamine receptor (Homo sapiens) (UniProt P14416); assay: Dopamine D2 receptor (DRD2) small molecule agonists, cell-based qHTS assay (AID 1963594); also: nearly all actives have a fitted effect of over 35% in size
Sequence of D(2) dopamine receptor (Homo sapiens) (P14416 whole entry, looked up): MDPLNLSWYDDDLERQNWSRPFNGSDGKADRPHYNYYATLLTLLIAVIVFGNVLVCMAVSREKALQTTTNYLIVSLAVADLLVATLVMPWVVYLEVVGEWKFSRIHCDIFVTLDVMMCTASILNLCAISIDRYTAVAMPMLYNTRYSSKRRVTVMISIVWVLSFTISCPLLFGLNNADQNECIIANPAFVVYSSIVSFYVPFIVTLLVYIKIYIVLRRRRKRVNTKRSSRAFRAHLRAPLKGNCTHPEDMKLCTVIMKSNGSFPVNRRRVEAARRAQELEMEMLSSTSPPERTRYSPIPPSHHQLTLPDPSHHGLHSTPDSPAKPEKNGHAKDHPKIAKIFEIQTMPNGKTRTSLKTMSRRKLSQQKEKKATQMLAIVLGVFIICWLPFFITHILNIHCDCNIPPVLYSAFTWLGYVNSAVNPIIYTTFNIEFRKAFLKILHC
Method in brief: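 HEK293 cells stably expressing human DRD2, pre-treated with PDE inhibitor Ro20-1724 (0.1 mM final) and compound 10 min at room temperature, then stimulated with NKH477 (200nM […]) for 30 min. cAMP read by HTRF (665/620 nm).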

[15] = target: D(2) dopamine receptor (Homo sapiens) (UniProt P14416); assay: Dopamine D2 receptor (DRD2) small molecule antagonists, cell-based qHTS assay (AID 1963595; active = well fitted inhibition curve with a large enough effect in the signal ratio in the repeat runs, with a control signal flat; the % refers to the signal ratio; also: potency is read from the fitted curve at half-maximal effect)
Method in brief: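 In this cell-based antagonist screen, compounds act for 10 min at room temperature before a 30 min challenge with 12 nM quinpirole and 200 nM NKH477. cAMP is quantified by HTRF competition in DRD2-HEK293 cells containing 0.1 mM Ro20-1724.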

[16] = p53 small molecule agonists, cell-based qHTS assay with human liver microsomes: qHTS cell viability counter screen (AID 1963579); also: nearly all actives have a fitted effect of over 45% in size; also: potency is read from the fitted curve at half-maximal effect
Method in brief: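 p53RE-bla cells, 4,000/well, dosed 5 hours after plating, with human liver microsomes (0.5 mg/mL final) plus NADPH (0.5 mg/mL final), 16 hours at 37 C. Viability read as CellTiter-Glo luminescence after 30 min at room temperature.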

[17] = p53 small molecule agonists, cell-based qHTS assay: qHTS cell viability counter screen (AID 1963581); also: nearly all actives have a fitted effect of over 45% in size
Method in brief: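 qHTS counter screen: 16 h compound exposure at 37 C of p53RE-bla HCT-116 cells (4,000 per well, seeded 5 h prior), cell viability by ATP luminescence.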

[18] = target: 5-hydroxytryptamine receptor 2A (Homo sapiens) (UniProt P28223); assay: 5-hydroxytryptamine receptor 2A (HTR2A) small molecule antagonists, cell-based qHTS assay (AID 1963586); also: nearly all actives have a fitted effect of over 45% in size; also: potency is read from the fitted curve at half-maximal effect
Method in brief: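 CHO cells stably expressing human HTR2A were plated for 18 h at 37 C, then loaded with calcium dye for 1 h. Compounds were preincubated 5 min at room temperature before DOI (4 nM solution) was added. Kinetic fluorescence was read for 3 min.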

[19] = target: Beta-2 adrenergic receptor (Homo sapiens) (UniProt P07550); assay: Adrenergic beta2 receptor (ADRB2) small molecule agonists, cell-based qHTS assay (AID 1963593);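 also: CHO cells stably overexpressing human ADRB2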
Method in brief: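 CHO cells stably over-expressing ADRB2 were plated overnight at 37C, then dosed with compounds plus a stimulation mix containing 100uM IBMX and 25uM Ro-20-1724 for 0.5hr at room temperature. cAMP was measured by HTRF competition, 1hr.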

[20] = G protein-coupled receptor (GPCR) small molecule agonists, calcium flux assay: HEK293 wild type cell line counter screen (AID 1920065); also: potency is read from the fitted curve at half-maximal effect
Method in brief: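 Following 18 h incubation at 37 C/5% CO2, plates got calcium dye for 1 h; compounds, ATP or DMSO were then pinned in and fluorescence followed kinetically (480/540 nm).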

Measured: Potency

CC(C)(C)OO
not listed: [16] | [17] | [18] | [19] | [20]
inactive: all other assays above

CCNP(=S)(OC)O/C(C)=C/C(=O)OC(C)C (stereo not drawn)
not listed: [5] | [6] | [9] | [20]
inactive: all other assays above

O=[N+]([O-])c1ccc2c3c(cccc13)CC2
not listed: [6] | [9] | [10] | [12] | [15] | [19] | [20]
inactive: all other assays above

Cc1ccc(-c2c(Cl)nc(C#N)n2S(=O)(=O)N(C)C)cc1
active: [1] 15.3 µM | [2] 9.68 µM
not listed: [6] | [8] | [11] | [12] | [18] | [19] | [20]
inactive: all other assays above

Cc1cccc(C)c1NC1=NCCCS1
not listed: [5] | [6] | [18] | [19] | [20]
inactive: all other assays above

CC1(C)[C@H](C=C(Cl)Cl)[C@@H]1C(=O)O[C@@H](C#N)c1cccc(Oc2ccccc2)c1
not listed: [6] | [9] | [20]
inactive: all other assays above

Clc1ccccc1N1CCNCC1
active: [18] 1.16 µM
not listed: [8] | [13] | [17] | [19] | [20]
inactive: all other assays above

CS(=O)(=O)c1ccc(C(=O)C2C(=O)CCCC2=O)c([N+](=O)[O-])c1
inactive: [1] | [2] | [3] | [4] | [6] | [16] | [17] | [18] | [8] | [13] | [15]

N#Cc1cc(I)c(O)c(I)c1
active: [7] 45.8 µM
not listed: [10] | [11] | [12] | [13] | [16] | [17] | [20]
inactive: all other assays above

CCOP(=S)(S)OCC
active: [2] 64.4 µM
not listed: [4] | [5] | [6]
inactive: all other assays above

Nc1cc(Cl)ccc1O
active: [2] 52.7 µM
not listed: [4] | [12] | [19] | [20]
inactive: all other assays above

O=C(CCCN1CCC(n2c(=O)[nH]c3ccccc32)CC1)c1ccc(F)cc1
active: [18] 1.83 µM | [9] 2.05 µM
not listed: [3] | [8] | [12] | [13] | [15] | [19]
inactive: all other assays above

CC(C)(C)C(O)C(Oc1ccc(Cl)cc1)n1cncn1 (stereo not drawn)
inactive: [1] | [3] | [20] | [6] | [16] | [17] | [8] | [11]
active: [2] 68.6 µM

O=[N+]([O-])c1cccc2cccnc12
not listed: [4] | [5] | [11]
inactive: all other assays above

Cc1ccc(N(SC(F)(Cl)Cl)S(=O)(=O)N(C)C)cc1
inactive: [5] | [6] | [18]
active: [1] 27.3 µM | [2] 7.7 µM | [3] 34.7 µM | [20] 38.9 µM | [16] 16.2 µM | [8] 49 µM | [10] 49 µM | [15] 3.06 µM

CNNC
not listed: [3] | [11] | [12] | [19]
inactive: all other assays above

CCC1(CC)C(=O)NC(=O)NC1=O
not listed: [4] | [5] | [6] | [9] | [13] | [15] | [17] | [19]
inactive: all other assays above

O=C(Cc1ccccc1)OCc1ccccc1
not listed: [5] | [6] | [9] | [17] | [18] | [19] | [20]
inactive: all other assays above
